# This is a sample that favours compounds with a hit; in the whole collection about 3.3% have one here.
# Calb FLC = affects C. albicans growth with fluconazole; C. albicans CaCi-2 (fluconazole-resistant clinical isolate) + fluconazole, Alamar Blue growth, 48 h; growth inhibition, % (no concentration beside the values); AID 1979; 300,000 tested, 0.57% active;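 active means growth inhibition above about 58% in most replicates, limit read from the data, passing the limit was not always enough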;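 further: all wells also contain fluconazole at 8 µg/ml as a sub-toxic cotreatment; 0% = median of DMSO wells and 100% = median of geldanamycin control wells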
# PHOSPHO1 inh = inhibitors of human PHOSPHO1 phosphatase; Q8TCT1; recombinant PHOSPHO1, absorbance phosphatase assay; inhibition, % at 13.3 µM; 290,000 tested, 1.1% active; AID 1565; in the data active means inhibition above about 60%
# Target sequence (Q8TCT1 whole entry, looked up): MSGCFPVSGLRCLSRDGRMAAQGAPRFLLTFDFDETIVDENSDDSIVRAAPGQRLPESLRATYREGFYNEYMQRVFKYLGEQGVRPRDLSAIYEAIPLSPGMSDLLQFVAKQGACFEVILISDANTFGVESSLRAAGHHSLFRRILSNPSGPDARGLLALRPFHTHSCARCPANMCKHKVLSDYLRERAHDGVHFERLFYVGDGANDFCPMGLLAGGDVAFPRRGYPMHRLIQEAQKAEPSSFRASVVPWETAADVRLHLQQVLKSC
# Efflux pump inh = inhibitors of Candida antifungal efflux pumps expressed in yeast; S. cerevisiae Candida pump triplex, Nile Red efflux; inhibition, % at 10 µM; 330,000 tested, 0.44% active; AID 485275;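 active means plate passing quality check with inhibition over a set limit, or well fluorescence over plate mean plus 4 SD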;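 further: Nile Red retained in pooled yeast measured as flow cytometry median fluorescence; 0% = buffer negative control and 100% = Enniatin B positive control; higher means more Nile Red kept so more efflux inhibition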
# Cl transport mod = modulators of human KCC2 chloride dependent transport. KCC2 cells, thallium flux FluoZin-2 fluorescence. B-score of Tl+ flux slope (higher = more flux/activation; lower = inhibition) at 10 µM. 190,000 tested, 2.2% active;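 active means thallium flux slope and its plate-corrected score both differing from the plate sample mean at a set confidence after two filtering rounds, in either direction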;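 further: slope of fluorescence scaled to starting intensity during 10 to 20 s after thallium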
# H9c2 protect = protects H9c2 cardiomyocytes from peroxide injury; H2O2 injury protection, ATPLite, 2 h; protection from H2O2 cell death, % at 20 µM; 360,000 tested, 0.63% active; AID 588492;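 active means compounds giving at least 50% protection of heart cells from peroxide-induced death in the single-dose screen, raw or plate-pattern-corrected value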;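 further: 0% = DMSO wells with peroxide and 100% = DMSO wells without peroxide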
# Cmpd fluor yeast = counter-screen for efflux pump inhibitors: compound fluorescence; shares compounds with Efflux pump inh; S. cerevisiae AD/pABC3, flow cytometry; fluorescence ratio to DMSO, % at 10 µM; 1,700 tested, 4% active; AID 588517;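 active means fluorescence ratio to DMSO above its plate's cutoff, the plate mean ratio plus 5 SD, cut at about 210% in these data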;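 further: unstained yeast with no Nile Red so the signal is compound autofluorescence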
# Mdr1 pump inh = blocks the Candida albicans Mdr1 efflux pump in yeast; inhibition, % at 10 µM; S. cerevisiae AD/CaMDR1, Nile Red efflux, flow cytometry; AID 588518; shares compounds with Efflux pump inh; 1,700 tested, 1% active; in the data active means inhibition above about 26%;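 further: 0% = DMSO vehicle and 100% = reference inhibitor; higher means more Nile Red retained so more efflux inhibition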
# CaCdr2 efflux inh = Candida Cdr2 efflux pump inhibition; Nile Red retention ratio vs DMSO, % at 10 µM; 1,700 tested, 4% active; shares compounds with Efflux pump inh; AID 588520; S. cerevisiae AD/CaCDR2, Nile Red retention, flow cytometry; in the data active means Nile Red retention ratio vs DMSO above about 190%;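 further: higher ratio means more blocking of Cdr2 efflux of the dye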
# Cdr1 pump inh = Candida Cdr1 efflux pump inhibition; shares compounds with Efflux pump inh; S. cerevisiae AD/CaCDR1, Nile Red efflux, flow cytometry; inhibition, % at 10 µM; 1,700 tested, 1% active; AID 588522;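 active means inhibition above the screen-wide mean plus twice its standard deviation, cut at about 32% in these data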
# Numbers without * were called inactive; ? = inconclusive; . = not tested or not shown; + = active, no number.
SMILES,Calb FLC,PHOSPHO1 inh,Efflux pump inh,Cl transport mod,H9c2 protect,Cmpd fluor yeast,Mdr1 pump inh,CaCdr2 efflux inh,Cdr1 pump inh
C[C@H](NC(=O)c1nc[nH]c1C(=O)N[C@@H](CCCCNC(=O)OC(C)(C)C)C(=O)OC(C)(C)C)C(=O)OCc1ccccc1,2.6,-52.4,0.1,.,-0.2,.,.,.,.
C/C=C(\C)CN1CCN(c2ccc(C)cc2)CC1,5.6,-2.7,0.4*,-0.00728,5.7,99.8,-0.2,91.4,-0.1
COc1ccccc1C(=O)Nc1ccc(C2=NNC(=O)CC2C)cc1 (centres undefined),-9.8,3.8,1.0*,-0.0771,-0.7,98.6,-0.2,107.8,0.0
CCC(C)N(C(=O)COC(=O)c1cc([N+](=O)[O-])ccc1N)C1CCS(=O)(=O)C1 (centres undefined),11.2,22.6,-0.1,.,7.3,.,.,.,.
Cc1c(NC(=O)CN2C(=O)NC(C)(c3ccc(Cl)cc3)C2=O)c(=O)n(-c2ccccc2)n1C (centres undefined),0.5,.,-0.1,.,4.3,.,.,.,.
Cc1ccc(C)c(NC(=O)CCC(=O)N/N=C/c2cc([N+](=O)[O-])ccc2O)c1,5.6,0.9,1.4*,-2.72,63.8*,103.4,-0.2,97.2,-0.1
COC(=O)C1CCN(C(=O)Cn2nnc(-c3cccc(F)c3)n2)CC1,-0.2,25.7,0.2,.,6.4,.,.,.,.
COc1ccccc1-c1sc2ccccc2c1-c1ccc(OCCN2CCCCC2)cc1,.,.,40.2*,.,-26.3,112.7,-0.2,95.6,0.1
CC(=O)CSc1nc(N)c(C#N)c(-c2cccs2)c1C#N,?,-9.1,-0.1,.,2.8,.,.,.,.
CCOc1ccc2nc(NC(=O)CCn3cccc3)sc2c1,-2.3,8.6,1.0*,0.603,-8.3,111.1,0.1,95.6,-0.1
COc1cc2c(cc1OC)C(C)N(C(=O)C1=NN(c3cccc(C)c3)C(=O)CC1)CC2 (centres undefined),3.8,14.4,-0.1,.,-1.8,.,.,.,.
Cc1c(C(=O)N/N=C/c2c(O)ccc3ccccc23)nnn1-c1nonc1N,-2.0,32.0,1.0*,.,59.6*,87.6,-0.4,94.0,0.0
COc1ccc2sc(-c3ccccc3OC)c(-c3ccc(OCCN(C)C)cc3)c2c1,.,.,196.1*,.,-24.0,124.4,1.9,+,1.3
CCN(CC)C(=O)Cn1c(=O)n(C)c2ccccc21,3.5,0.2,-0.1,-0.308,-7.0,.,.,.,.
O=C(NC1CCCC1)C(c1ccncc1)N(C(=O)c1ccco1)c1ccccc1 (centres undefined),-4.5,-10.1,0.6*,.,-0.9,97.8,-0.2,108.3,0.1
CCCCn1c(=N)n(CC(O)COc2ccc(C)cc2)c2ccccc21 (centres undefined),-7.0,-11.6,1.2*,0.0799,-18.1,115.9,-0.2,110.1,0.0
COC(=O)c1c(NC(=O)c2ccn(C)n2)sc2c1CCC2,17.0,43.1,-0.5,.,-0.7,102.2,-0.1,106.3,0.1
COc1cccc(-c2sc3ccc(OC)cc3c2-c2ccc(OCCN3CCCC3)cc2)c1,.,.,73.4*,.,-24.5,95.0,-0.3,+,0.0
O=C(COC(=O)c1ccc(Cl)nc1)NC(=O)c1ccccc1,3.3,47.6,0.6*,.,22.8,110.0,0.0,112.3,0.1
CN(C)CCNC(=O)c1ccc(CS(=O)(=O)c2c(Cl)cccc2Cl)o1,2.3,-19.7,-0.1,.,16.8,.,.,.,.
BrC(=C\c1ccccc1)/C=N/Nc1nc2ccccc2[nH]1,-4.7,18.8,2.5*,0.624,-5.7,94.4,-0.1,104.2,-0.1
Cc1ccc(S(=O)(=O)N2CCOCC2)cc1C(=O)N1CCN(c2ncccn2)CC1,.,.,.,.,0.3,.,.,.,.
Cc1ccc(Cn2nnc3c(=O)[nH]c(C4CCN(S(=O)(=O)c5ccccc5F)CC4)nc32)cc1,11.7,35.0,0.0,.,-0.8,104.5,-0.2,106.3,0.0
Nc1nc2c(F)cccc2s1,5.0,0.1,2.2*,-0.669,1.2,99.0,-0.2,105.1,0.0
COc1ccc2c(-c3ccc(OCCN4CCCCC4)cc3)c(-c3ccccc3OC)sc2c1,.,.,0.8,.,-24.9,100.2,-0.2,99.3,-0.5
SMILES,Calb FLC,PHOSPHO1 inh,Efflux pump inh,Cl transport mod,H9c2 protect,Cmpd fluor yeast,Mdr1 pump inh,CaCdr2 efflux inh,Cdr1 pump inh
CN(C)c1ccc(NC(=O)CSc2nc(C3CC3)nc3ccccc23)cc1,-4.7,27.5,0.1,.,-1.7,.,.,.,.
CCOC(=O)C(Cc1ccc(NC(=O)/C(=C/c2ccccc2)NC(=O)c2ccccc2)cc1)N1C(=O)c2ccccc2C1=O (centres undefined),-2.9,12.1,-0.2,.,42.3,.,.,.,.
Cc1ccc(-n2nnnc2-c2ccccc2)cc1,22.3,8.6,0.0,0.0288,-3.0,.,.,.,.
CNC(=O)COC(=O)COc1ccc2c(C)cc(=O)oc2c1,24.8,31.7,0.1,-0.63,29.1,.,.,.,.
O=C(NC(=O)c1ccccc1)Nc1ccc(Cl)cn1,29.0,31.3,0.4*,.,-5.3,103.1,0.1,96.3,0.0
Cc1cc(C)nc(SCc2nnc(SCC(=O)Nc3ccc(C)c(C)c3)n2Cc2ccco2)n1,9.0,-38.9,1.0*,-1.65,2.7,218.9,0.8,99.7,9.3
CCOc1ccc(-c2nc(CS(=O)(=O)CC(=O)NCc3ccc(F)cc3)c(C)o2)cc1,-3.6,15.1,0.1,.,-2.4,.,.,.,.
COC(=O)c1ccc(C2OCC(C)(C)CO2)cc1,1.9,1.8,1.1*,0.762,-8.9,93.5,-0.2,100.7,-0.1
Cc1ccc(C(=O)NC2CCN(CC(=O)Nc3cccc([N+](=O)[O-])c3)CC2)cc1,3.0,32.3,0.0,-1.03,1.3,.,.,.,.
COc1ccc(C(C(=O)NC(C)(C)C)N(Cc2ccc(C)cc2)C(=O)CCC(=O)Nc2cc(C)on2)cc1 (centres undefined),27.9,19.0,0.0,0.818,-0.1,.,.,.,.
Cn1c(CO)cnc1-c1ccccc1,-0.6,-5.6,-0.1,0.58,-0.9,.,.,.,.
CN(C)c1ccc(/C=C/C=C2/SC(=S)N(c3ccccc3)C2=O)cc1,-48.8,39.9,2.4*,.,-15.6,+,0.8,547.4*,0.8
O=C(O)c1cccnc1C(=O)c1ccccc1,3.7,.,-0.1,.,12.7,.,.,.,.
O=[N+]([O-])c1cc(F)c2cccnc2c1O,61.0,37.7,0.2,1.07,15.0,.,.,.,.
O=C(CSc1nnc(Cc2cccs2)n1Cc1ccco1)Nc1ccc(Br)cc1,-18.1,-3.4,-0.2,-0.513,-8.9,76.0,-0.1,99.3,0.0
CCOc1ccc(-c2c(C(=O)N/N=C/c3ccccc3)nnn2-c2nonc2N)cc1,-5.2,20.0,0.2,-0.0511,-9.7,94.0,-0.1,103.8,0.0
COc1ccc(-c2cc(N3C(=O)Nc4ccccc4N3O)n[nH]2)cc1,-5.3,-7.1,6.5*,0.305,0.3,97.8,-0.2,100.1,0.0
CC(OC(=O)CCN=C1NS(=O)(=O)c2ccccc21)C(=O)Nc1ccc(S(N)(=O)=O)cc1 (centres undefined),.,.,0.1,.,4.5,.,.,.,.
O=C1c2ccccc2[C@@H]2C[C@H](NC34CC5CC(CC(C5)C3)C4)[C@@H](O)CCN12,.,.,-0.1,.,-2.1,.,.,.,.

# Assay outcomes (PubChem BioAssay)
